Screens as filed in PubChem.
PPARg SRC-1 ag = promotes SRC-1 coactivator recruitment by human PPARgamma | P37231 | PPARgamma-SRC-1 coactivator recruitment biochemical assay | activation, % at 8 µM | hit rate 0.41% among 200,000 | AID 631; in the data active = activation above about 19%;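 note: 0% = DMSO and 100% = reference agonist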
SRC3 TRFRET art = counter-screen for PPARgamma SRC-3 recruitment agonists: TR-FRET artefact; PPARgamma/SRC-3 format; hits give high values; TR-FRET ratio at 8 µM; hit rate 0.39% among 99,000; AID 1048; in the data active = TR-FRET ratio above about 2000
PPARg SRC2 recr = PPARgamma-driven SRC-2 recruitment agonism; PPARgamma LBD-SRC-2 recruitment, biochemical; hit rate 0.34% among 200,000; activation, % at 8 µM;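 note: 0% = vehicle and 100% = reference agonist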
PPARg SRC3 recr = PPARgamma-driven SRC-3 recruitment agonism; biochemical PPARgamma/SRC-3 coactivator recruitment assay; activation, % at 8 µM; hit rate 0.26% among 200,000; in the data active = activation above about 23%;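 note: 0% = DMSO and 100% = reference agonist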
TR-FRET SRC-2 ct = flags TR-FRET format artefacts in PPARgamma SRC-2 recruitment agonist screen; hit rate 0.4% among 200,000; AID 1049; TR-FRET ratio at 8 µM; TR-FRET artefact counter-screen; hits give high values; in the data active = TR-FRET ratio above about 2000
SRC1 TRFRET art = TR-FRET artefact, counter-screen to PPARgamma/SRC-1 agonist assay; TR-FRET detection artefact counter-screen, emission ratio; hits give high values; TR-FRET ratio at 8 µM; hit rate 0.34% among 99,000; in the data active = TR-FRET ratio above about 2300
PPARg SRC2 conf = confirmation of agonists of SRC-2 recruitment by human PPARgamma | shares compounds with PPARg SRC3 recr | biochemical SRC-2 recruitment by PPARgamma | activation, % at 8 µM | hit rate 52% among 790 | AID 1297;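 note: 0% = vehicle alone and 100% = reference agonist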
PPARg SRC1 conf = human PPARgamma SRC-1 recruitment agonism, confirmation; PPARgamma–SRC-1 coactivator recruitment biochemical assay; shares compounds with PPARg SRC3 recr; hit rate 43% among 790; AID 1300; activation, % at 8 µM; in the data active = activation above about 20%;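 note: 0% = vehicle wells and 100% = reference agonist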
PPARg SRC3 conf = confirmation of agonists of SRC-3 recruitment by human PPARgamma | shares compounds with PPARg SRC3 recr | hit rate 29% among 790 | activation, % at 8 µM | biochemical PPARgamma-SRC-3 coactivator recruitment, agonist mode; in the data active = activation above about 24%;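 note: 0% = vehicle wells and 100% = reference agonist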
Target sequence (P37231 whole entry, looked up): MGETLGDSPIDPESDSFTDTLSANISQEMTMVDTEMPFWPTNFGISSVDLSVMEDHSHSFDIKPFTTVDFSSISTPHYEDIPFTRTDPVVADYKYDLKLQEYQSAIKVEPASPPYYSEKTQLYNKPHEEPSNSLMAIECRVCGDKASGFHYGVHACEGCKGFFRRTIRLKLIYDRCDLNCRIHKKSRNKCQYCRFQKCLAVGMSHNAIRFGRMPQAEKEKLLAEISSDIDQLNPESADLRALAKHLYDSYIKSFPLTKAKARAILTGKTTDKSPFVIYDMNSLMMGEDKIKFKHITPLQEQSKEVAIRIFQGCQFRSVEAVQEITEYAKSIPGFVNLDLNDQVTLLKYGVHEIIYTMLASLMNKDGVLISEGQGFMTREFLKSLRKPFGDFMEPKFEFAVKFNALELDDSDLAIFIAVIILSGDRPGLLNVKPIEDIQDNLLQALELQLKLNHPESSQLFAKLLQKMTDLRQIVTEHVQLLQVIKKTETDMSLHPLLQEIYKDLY
Target sequence (Q9Y6Q9 whole entry, looked up): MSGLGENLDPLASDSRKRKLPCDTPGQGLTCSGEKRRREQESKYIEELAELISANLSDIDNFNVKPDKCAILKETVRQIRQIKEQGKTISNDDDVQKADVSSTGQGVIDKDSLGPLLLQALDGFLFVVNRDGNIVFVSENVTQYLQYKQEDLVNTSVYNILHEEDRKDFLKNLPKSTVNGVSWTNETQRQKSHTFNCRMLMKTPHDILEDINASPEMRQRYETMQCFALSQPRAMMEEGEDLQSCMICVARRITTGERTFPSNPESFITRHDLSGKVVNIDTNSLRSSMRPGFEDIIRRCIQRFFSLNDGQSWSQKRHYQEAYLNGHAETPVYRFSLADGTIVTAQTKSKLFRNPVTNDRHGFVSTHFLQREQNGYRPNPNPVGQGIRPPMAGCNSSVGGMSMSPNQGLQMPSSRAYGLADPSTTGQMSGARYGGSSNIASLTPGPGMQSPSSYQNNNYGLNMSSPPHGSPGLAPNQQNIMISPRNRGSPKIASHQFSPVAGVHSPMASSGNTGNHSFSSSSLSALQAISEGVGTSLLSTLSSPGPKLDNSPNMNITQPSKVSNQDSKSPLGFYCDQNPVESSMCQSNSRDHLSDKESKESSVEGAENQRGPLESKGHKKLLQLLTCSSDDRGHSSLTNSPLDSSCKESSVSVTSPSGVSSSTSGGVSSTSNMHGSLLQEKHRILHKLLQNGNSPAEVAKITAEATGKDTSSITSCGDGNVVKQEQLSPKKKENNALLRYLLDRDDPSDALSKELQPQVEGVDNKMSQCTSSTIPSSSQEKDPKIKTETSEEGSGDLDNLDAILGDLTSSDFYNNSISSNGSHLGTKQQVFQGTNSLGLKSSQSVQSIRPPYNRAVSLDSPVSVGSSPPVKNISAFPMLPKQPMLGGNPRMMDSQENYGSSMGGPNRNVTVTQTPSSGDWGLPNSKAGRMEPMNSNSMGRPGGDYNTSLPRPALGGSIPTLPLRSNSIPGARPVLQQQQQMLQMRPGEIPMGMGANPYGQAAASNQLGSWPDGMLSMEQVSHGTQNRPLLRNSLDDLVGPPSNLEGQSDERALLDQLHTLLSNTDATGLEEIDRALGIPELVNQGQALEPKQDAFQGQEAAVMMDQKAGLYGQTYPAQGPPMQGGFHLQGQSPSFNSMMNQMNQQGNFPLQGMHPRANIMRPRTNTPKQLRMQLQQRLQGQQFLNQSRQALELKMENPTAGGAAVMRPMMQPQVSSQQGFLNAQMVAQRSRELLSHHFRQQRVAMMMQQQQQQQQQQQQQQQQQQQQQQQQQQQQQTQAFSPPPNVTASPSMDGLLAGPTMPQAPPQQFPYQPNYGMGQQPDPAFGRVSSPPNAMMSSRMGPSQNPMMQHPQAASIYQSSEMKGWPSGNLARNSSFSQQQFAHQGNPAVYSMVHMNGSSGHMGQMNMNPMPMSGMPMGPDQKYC
Starred values were filed as active, the others as inactive; · = no result shown; ! = not confirmed by another sample. The list is not random: actives were taken first. Their share in the collection is about 0.9%. Cut-off read from the data, not from the text of the source, unless noted: active = activation above about 22%; inactive = the rest.

SMILES	PPARg SRC-1 ag	SRC3 TRFRET art	PPARg SRC2 recr	PPARg SRC3 recr	TR-FRET SRC-2 ct	SRC1 TRFRET art	PPARg SRC2 conf	PPARg SRC1 conf	PPARg SRC3 conf
Cc1nc2ccc3nc(NC(=O)c4ccc5c(c4)OCCO5)sc3c2s1	117*	·	17	157*	2067*	·	92*	71*	58*
O=C(COc1ccc2ccccc2c1Br)NNC(=O)Nc1ccccc1	21*	·	28*	26*	2408*	·	21	13	14
CC[n+]1c(/C=C/C=C/N(C(C)=O)c2ccccc2)sc2cc(OC)ccc21	-2	1700	-1	2	1734	1868	·	·	·
CCOC(=O)Nc1c(C(=O)OC)[nH]c2cc(OC)ccc12	2	·	-3	3	1735	·	·	·	·
COc1cccc(NC(=O)CSc2c3c(nc4ccccc24)CCCC3)c1	21*	2050	21	13	1718	2392*	22*	17	15
Cc1cccc(NC(=O)CSc2ncnc3c2oc2ccccc23)c1	11	·	19	14	1711	·	·	·	·
COCCn1c(=NC(=O)c2cc(-c3cccs3)nc3ccccc23)sc2cc(S(N)(=O)=O)ccc21	5	1939	3	1	1698	1979	·	·	·
COc1ccc(-c2cc(=O)c3c(OC)c(OC)c(OC)c(OC)c3o2)cc1OC	5	1488	-3	9	1392	2007	·	·	·
N#Cc1ccsc1NC(=O)CN1CCN(S(=O)(=O)c2ccc3ccccc3c2)CC1	19	2536*	28*	8	2346*	2399*	11	10	6
O=C(NCC1CCCN(Cc2ccccc2F)C1)c1cccc(C(F)(F)F)c1 (stereo not given)	0	1615	9	3	1707	1807	·	·	·
CN(CC(=O)Nc1ccc(Cl)c(Cl)c1)Cc1nnc(-c2ccc(F)cc2)o1	4	1432	3	1	1687	1832	·	·	·
O=C1NC(Cc2c[nH]c3ccccc23)C(=O)N1Cc1ccc(CN2C(=O)NC(Cc3c[nH]c4ccccc34)C2=O)cc1 (stereo not given)	-3	1358	-3	-5	1494	1697	·	·	·
N#Cc1c(-c2cccnc2)c2c([nH]c1=S)CCCC2	9	·	10	8	1637	·	·	·	·
O=C(CSc1ncnc2c1cnn2CCc1ccccc1)Nc1cccc(C(F)(F)F)c1	-4	·	4	-3	1380	·	·	·	·
Cc1nc2ccc(-c3nc4cc(N)ccc4o3)cc2[nH]1	21*	·	16	18	1816	·	10	9	8
O=[N+]([O-])c1ccc(N/N=C/c2ccc[nH]2)cc1	17	1831	28*	12	1763	2294	6	8	5
CCC(C(=O)Nc1nnc(-c2ccco2)s1)c1ccccc1 (stereo not given)	26*	·	15	27*	1806	·	27*	21*	20
CCOc1cc(CNc2ccc(N(C)C)cc2)cc(Br)c1OCC(=O)NC(C)(C)C	55*	·	123*	128*	3290*	·	3	0	3
CN(C)C(=O)c1cc(C(=O)c2ccc(C(F)(F)F)cc2F)c[nH]1	13	1656	-1	2	1561	1960	·	·	·
COc1cc(-c2nc3ccccc3s2)ccc1O	23*	·	30*	31*	2089*	·	30*	33*	23
COc1ccc(C2=NN(C(=O)CSc3nc4ccccc4s3)C(c3ccc(F)cc3)C2)cc1 (stereo not given)	-8	1435	8	-4	1326	1833	·	·	·
Cc1ccc(S(=O)(=O)c2nc(Nc3ccccc3)sc2Cl)cc1	13	1658	8	6	1595	1923	·	·	·
Nc1cc2nsnc2cc1Br	230*	·	265*	334*	6354*	·	225*	167*	150*
CC(C)Sc1ncnc2c1oc1ccccc12	36*	·	33*	38*	1948	·	45*	33*	30*
Cc1ccc(N=Cc2sc(O)c3ccccc23)cc1	25*	·	29*	19	1560	·	-4	-3	-1
SMILES	PPARg SRC-1 ag	SRC3 TRFRET art	PPARg SRC2 recr	PPARg SRC3 recr	TR-FRET SRC-2 ct	SRC1 TRFRET art	PPARg SRC2 conf	PPARg SRC1 conf	PPARg SRC3 conf
N/C(=N\OC(=O)COc1ccc(Br)cc1Cl)c1ccccn1	9	1619	5	4	1664	1963	·	·	·
O=C(Nc1ccc2oc(-c3ccc(F)cc3)nc2c1)c1ccccc1F	25*	·	28*	21	2348*	·	14	12	6
Cn1c(N)c(S(=O)(=O)N2CCN(c3ccccc3)CC2)c(=O)n(C)c1=O	6	1571	13	6	1440	1903	·	·	·
Cc1ccc(C(NC(=O)NC(C)c2ccccc2)C(Cl)(Cl)Cl)cc1F (stereo not given)	1	1566	2	2	1486	1866	·	·	·
O=C(COC(=O)c1ccc(O)cc1)Nc1ccc(Cl)cc1	12	1671	5	7	1680	1956	·	·	·
COc1ccccc1CNC(=O)CSc1cc(=O)n(C)c2ccccc12	22*	1939	25*	10	2116*	2191	7	9	5
O=C(Cc1ccccc1)Nn1c(O)c(/C=C2\C=Nc3ccccc32)sc1=S	14	1630	24*	14	1652	2099	7	7	8
CC(=O)c1sc(N2CCOCC2)nc1-c1ccccc1	33*	2416*	17	27*	2097*	2416*	37*	28*	24
C/C(=N/NS(=O)(=O)c1ccc(C)cc1)c1cccc(NC(=O)c2cccc(Cl)c2)c1	9	·	7	-1	1498	·	·	·	·
Cc1ccc2nc(NC(=O)CSc3ncnc4c3oc3ccccc34)sc2c1	30*	·	10	14	1748	·	33*	22*	19
COc1ccc(/C=N/NC(=O)C2(C)NC(C)(C)Cc3ccccc32)cc1 (stereo not given)	7	1550	-5	1	1492	1905	·	·	·
C=CCOC(=O)C1=C[C@H](C2CC2)[C@@H](CCCO)[C@H](OCC)O1	4	1511	2	-3	1366	1605	·	·	·
Cc1nnc(NC(=O)c2cccc(S(=O)(=O)N3CCc4ccccc43)c2)s1	8	·	9	11	1519	·	·	·	·
COC(=O)c1c(C)[nH]c(C(=O)C(C)Sc2nnc(-c3cc(OC)c(OC)c(OC)c3)o2)c1C (stereo not given)	27*	·	4	13	1724	·	24*	25*	17
